Test results as given in PubChem BioAssay.
Active and inactive are the calls of the source.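 The calls were made as follows: active = fluorescence ratio normalized to control raised more than 50% in primary screen plus both repeat runs; inactive = the rest.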

system: TRPC4 beta (transient receptor potential cation channel C4), mouse; assay: activators of mouse TRPC4 channel, confirmation, cell-based, Fluo4 calcium, HEK293 TRPC4beta/mu-opioid, duplicates, 10 µM (AID 2426); conditions: Fluo4 calcium fluorescence, at 10 µM; hits give high values;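 as to activation: percent rise of integrated ratio over buffer wells lacking compound which define 0%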

activation, active:
CN1CCC(CNC(=O)Nc2ccccc2)(c2ccccc2)CC1 97%
Cc1ccc(C)c(OCCCCCn2ccnc2)c1 174%
CN(C)C(CNC(=O)c1ccc2ccccc2n1)c1ccccc1 (stereo not given) 61%
CCn1cc(CN2CCC(n3nccc3NC(=O)CCOc3ccccc3)CC2)cn1 78%
CCOC(=O)C1(CCOc2ccccc2)CCN(Cc2cnc(C)s2)CC1 66%
CCN1CCN(c2ccc(S(=O)(=O)N3CCOCC3)cc2NC(=O)C(C)Oc2cccc(Cl)c2)CC1 (stereo not given) 83%
CN(CCc1nc2ccc(Cl)cc2[nH]1)Cc1nc(CC2CC2)no1 115%
COc1ccccc1CCC(=O)Nc1cc(S(=O)(=O)N2CCCCC2)ccc1N1CCN(C)CC1 153%
CCCCC(=O)NNC(=S)NC(=O)c1ccc(C)cc1 240%
Cc1ccc(C2N(c3ccc(Cl)c(Cl)c3)C(=O)C3CCCN32)o1 (stereo not given) 53%
O=C(Nc1nnc(-c2ccccc2Cl)o1)c1nc2ccccc2s1 143%
CCOC(=O)C1(CC2CCCCO2)CCN(Cc2c(C)cc(C)cc2-n2cccn2)CC1 (stereo not given) 75%
Cc1ccccc1OCC(=O)NNC(=S)NC(=O)c1ccco1 103%
Cc1ccc(C2(O)CN(c3ccccc3C)C3=[N+]2CCS3)cc1 (stereo not given) 87%
Cc1ccccc1C(=O)NNC(=S)NC(=O)c1ccccc1 215%
Fc1ccc(-c2nnc(CN3CCN(c4ncc(C(F)(F)F)cc4Cl)CC3)o2)cc1 120%
CNCCCOc1ccc2c(c1)CCC2 75%
CCN(CCCNS(=O)(=O)c1cc(-c2cc(C)no2)ccc1C)Cc1ccccc1 171%
COc1ccc(C(CNC(=O)c2cc(SC)ccc2Cl)N(C)C)cc1 (stereo not given) 103%
O=C(NCCc1ccccn1)C(F)(F)C(F)(F)C(F)(F)C(F)(F)C(F)(F)C(F)F 178%
COc1ccc(-c2cc(C#N)nc(N3CCNCC3)n2)cc1 176%
Cc1ccccc1NC(=S)NCCc1ccccn1 143%
Cn1c(CN2CCN(c3cccc(Cl)c3)CC2)nc2ccccc21 119%
CCn1c(N2CCN(Cc3ccc([N+](=O)[O-])cc3)CC2)nc2ccccc21 100%
CN(C)C(CNC(=S)Nc1ccc(F)cc1)c1cccnc1 (stereo not given) 95%
CC1CC(C)CN(CCCNC(=O)COc2cc(=O)n(C)c3ccccc23)C1 (stereo not given) 88%
CN(C)CCCN(C(=O)c1ccc(C(=O)c2ccccc2)cc1)c1nc2ccc(F)cc2s1 83%
CCCCN(CC)CCNC(=O)c1cc2cc3ccc(Cl)cc3nc2o1 67%
COc1ccc(C(=O)NC(=S)NNC(=O)CCc2ccccc2)cc1 100%
CCN(CC)CCSc1nc2ccc(OC)cc2[nH]1 90%
Cc1ccc(C)c(OCCCCn2ccnc2)c1 111%
Cc1nc(/N=C(\N)NC(=O)NC2CCCCC2)nc2ccccc12 99%
COC(=O)[C@@]1(Cc2ccc(F)cc2)[C@H]2c3cc(C(=O)N(C)C)n(CCc4ccccn4)c3C[C@H]2CN1C(=O)c1ccccc1 136%
O=C(CNS(=O)(=O)c1ccc2ccccc2c1)NCCc1ccccn1 110%

outcome, inactive:
COc1ccccc1N1CCN(C(c2cccs2)C(C)NC(=O)c2cccs2)CC1 (stereo not given)
Cc1ccc(C(=O)NC(=S)NNC(=O)c2ccccc2)cc1
CCOC(=O)c1oc2ccc(OC)cc2c1NC(=O)CN1CCN(C)CC1
CCCCCSc1nnc2c(n1)OC(c1cccn1C)N(C(C)=O)c1ccccc1-2 (stereo not given)
O=C(Cn1c(-c2ccccc2)c[n+]2ccsc12)c1ccc(Br)cc1
COc1ccc(C(=O)NC(=S)NNC(=O)c2c(-c3ccccc3)noc2C)cc1OC
